Experimental findings from PubChem BioAssay (NCI) are described below.

What all share (experiment): NCI-60 one-dose screen, 48 h (100 = growth as untreated, 0 = no growth, -100 = all killed)
Holding throughout (settings): 10 µM unless noted

Test [1] has as its system SK-MEL-2 melanoma.
Test [2] concerns EKVX NSCLC.
The subject of test [3] is SN12C renal.
Test [4] has as its system UO-31 renal.
Test [5] has as its system TK-10 renal.
Test [6] concerns ACHN renal.
Test [7] relates to CAKI-1 renal.
Test [8] has as its system A498 renal.
Test [9] deals with CCRF-CEM leukemia.
In test [10] the test system is MOLT-4 leukemia.
For test [11], the system named is SR leukemia.
Test [12] deals with RPMI-8226 leukemia.
Test [13] deals with OVCAR-8 ovarian.
Test [14] has as its system OVCAR-5 ovarian.
Test [15] relates to OVCAR-4 ovarian.
Test [16] has as its system SK-OV-3 ovarian.
Test [17] has as its system IGROV1 ovarian.
In test [18] the test system is OVCAR-3 ovarian.
In test [19] the test system is HS 578T breast.
Test [20] relates to NCI/ADR-RES ovarian.

Molecules are shown by their SMILES. About 83,000 compounds went through this panel and 20% of them were active in at least one assay; those are over-represented in the sample as a whole.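 48-hour exposure, single concentration, 96-well plates; percent growth endpoint where 0 means no net growth. Active: below 10.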 Unmarked numbers belong to inactive results. Calls of active or inactive are those of the source.

`NC(=O)c1cc(I)ccc1NC(=O)/C=C/c1ccccc1Cl`: the growth was 75.1% in test [1]; 28% in [2]; 40.7% in test [3]; 30.6% in test [4]; 62.3% in [5]; 56.2% in [6]. Moreover, the growth was 13% in [7]; 62.4% in [8]; -19.6% (active) in test [9]; 10.4% in [10]; -30.4% (active) in test [11]; -11.5% (active) in test [12]. Also, the growth was 31.3% in [13]; 38.2% in test [14]; 9.92% (active) in [15]; 4.87% (active) in test [16]; 77.5% in test [17]; -40.8% (active) in test [18]. Further, the growth was -17.6% (active) in [19] and 8.88% (active) in [20].
On to `CCN=C1C=CC(=C(c2ccc(N)cc2)c2ccc(N(CC)CC)c(C)c2)C=C1`, for which the growth in test [1] is -15.3% (active); in test [2] it was 10.6%; in test [3], -14% (active); in test [4], 3.22% (active); in test [5], 15.4%; in test [6], -2.24% (active). The growth in [7] is 14.1%; in test [8], -26.5% (active); in [9] it was -19.5% (active); in [10], -4.13% (active); in test [11], -17.6% (active); in [12] it was -30.8% (active). In addition, the growth is 1.54% (active) in test [13]; 18.2% in [14]; 24.2% in test [15]; 6.51% (active) in test [16]; 11.6% in test [17]; -28.9% (active) in [18]. The figures for the growth in test [19] and in test [20] were -24.6% (active) and 67.7%, respectively.
`O=C1OC(c2ccccc2)C(O)=C1c1ccccc1` (stereo not given): the growth is 117% in test [1]; 104% in test [2]; 98.9% in test [3]; 79.7% in [4]; 110% in test [5]; 103% in test [6]. For the same compound, the growth was 95% in [7]; 100% in test [8]; 89.7% in [9]; 90.1% in test [10]; 109% in test [11]; 96.5% in test [12]. Moreover, the growth in test [13] was 100%; in test [14], 99.2%; in [15], 121%; in [16], 115%; in [17], 111%; in [18] it was 102%. The figures for the growth in [19] and in [20] were 110% and 116%, respectively.
In the case of `Nc1ccc(-c2cc3c(Nc4ccc(Oc5cccc(C(F)(F)F)c5)c(Cl)c4)ncnc3s2)cc1`, the growth in test [1] was 88.1%; in test [2], 54.8%; in [3] it was 57.3%; in [4], 47.3%; in test [5], 90.3%; in test [6], 60.5%. The growth in test [7] is 60.3%; in test [8], 89.5%; in [9], 48.9%; in [10], 48.2%; in test [11] it was 50.4%; in [12], 53.1%. For the same compound, the growth in [13] was 73.3%; in test [14], 93.4%; in [15], 77.8%; in test [16], 83%; in test [17], 59.9%; in test [18], 56.6%. Also, the values for the growth in test [19] and in test [20] were 83.1% and 69.7%, respectively.
In the case of `O=C1Nc2c(ccc(Cl)c2Cl)/C1=C\c1cc(C(F)(F)F)cc(C(F)(F)F)c1`, the growth in test [1] is 38.4%; in test [2], 26.9%; in test [3] it was 14.2%; in [4], 16.6%; in [5], 26%; in test [6], 8.13% (active). Also, the growth in test [7] was 8.62% (active); in test [8], -23.7% (active); in test [9], 30.8%; in test [10], -14.2% (active); in [11], -41.1% (active); in [12], 25.6%. The growth in test [13] is 27.1%; in test [14], -28.8% (active); in [15], 9.67% (active); in test [16], 59.9%; in test [17], 3.13% (active); in [18], -34.2% (active). Further, the growth in [19] was -37.6% (active); in test [20] it was 8.35% (active).
Take `COc1cc2c(cc1-c1c(C)noc1C)ncc1nc(C3CCCCC3)n([C@H](C)COC(F)F)c12`: the growth in test [1] is 69%; in test [2], 44.3%; in [3], 58.4%; in test [4], 13.6%; in test [5], 33.2%; in test [6], 33.1%. The growth in test [7] is 29.2%; in [8], -13.1% (active); in [9] it was 44.9%; in test [10] it was 47.6%; in [11] it was 17.9%; in test [12], 18.9%. The growth is 42% in test [13]; 75.1% in [14]; 44.8% in test [15]; 12.5% in test [16]; 37.8% in test [17]; 37.3% in test [18]. Besides, the growth was 18.9% in [19] and 38.2% in test [20].
Take `CC1CCNC(C)C1` (stereo not given): the growth in test [1] is 112%; in test [2], 107%; in test [3], 103%; in test [4] it was 93.2%; in test [5] it was 109%; in test [6], 106%. For the same compound, the growth in test [7] was 101%; in [8], 106%; in test [9], 94.4%; in test [10], 116%; in test [11], 105%; in test [12] it was 98.2%. Besides, the growth is 107% in [13]; 113% in [14]; 99.6% in test [15]; 99.6% in test [16]; 116% in test [17]; 112% in test [18]. For the same compound, the growth is 104% in test [19] and 106% in test [20].
